Measured values taken from PMC6792352, “Limited Chemical Structural Diversity Found to Modulate Thyroid Hormone Receptor in the Tox21 Chemical Library” (Environmental Health Perspectives, 2019).
Structures can show the parent of a compound that is named as a salt.

tested on: thyroid hormone receptor (endogenous TRα and TRβ); set-up: species or system GH3-TRE-Luc (rat pituitary); GH3-TRE-Luc luciferase reporter, antagonist mode against 1 nM T3, loss of signal, qHTS; details: read-out: Average AC50 (uM) GH3-TRE-Antag, antagonist mode, 1 nM T3, no GH3 cytotoxicity hit

**Q.** CCC(=O)OCC(=O)[C@@]1(OC(=O)CC)[C@@H](C)C[C@H]2[C@@H]3CCC4=CC(=O)C=C[C@]4(C)[C@@]3(F)[C@@H](O)C[C@@]21C [Betamethasone dipropionate] was tested. Which AC50 did it give?
**A.** 27.9 µM

**Q.** How did the AC50 turn out when CCCCCCC[N+](CC)(CC)CCCCc1ccc(Cl)cc1 [Clofilium tosylate] was run?
**A.** 16.3 µM

**Q.** How did the AC50 turn out when CSC1=N[C@@](C)(c2ccccc2)C(=O)N1Nc1ccccc1 [Fenamidone] was run?
**A.** 6.3 µM

same assay, conditions: read-out: Average AC50 (uM) GH3-TRE-Antag, antagonist mode, 1 nM T3, no GH3 cytotoxicity hit, Average AC50 (uM) GH3-TRE-Antag, 24 h

**Q.** How did the AC50 turn out when OCCOCCN1CCN(C2=Nc3ccccc3Sc3ccccc32)CC1 [Quetiapine fumarate] was run?
**A.** 23.5 µM

**Q.** With CCCCCC[n+]1ccccc1 [1-Hexylpyridinium bromide] as the compound, how does the AC50 read?
**A.** 62.1 µM

**Q.** With CC(C)n1c(/C=C/[C@H](O)C[C@H](O)CC(=O)O)c(-c2ccc(F)cc2)c2ccccc21 [Fluvastatin sodium] as the compound, how does the AC50 read?
**A.** 39.3 µM
